Experimental data reported in PubChem BioAssay (EPA / NIEHS).
The source made the active and inactive calls. Rule for the calls: active = hit-call score of the fitted dose curve at least 0.9, where 1 is the maximum; inactive = score below 0.9.

assay: BSK_4H_Eotaxin3: BioMAP Diversity Plus: 4H Assay for Eotaxin 3 Biomarker Activity (AID 2283000); conditions: primary human endothelial cells (HUVEC); actives raise or lower the signal
Description: BSK_4H is a cell-based, multiplexed-readout assay that uses umbilical vein endothelium, a human vascular primary cell, with measurements taken at 24 hours after chemical dosing in a 96-well plate.BSK_4H_Eotaxin3 is an assay component measured in the BSK_4H assay. It measures Eotaxin-3 antibody related to regulation of gene expression using ELISA technology.Data from the assay component BSK_4H_Eotaxin3 was analyzed into 1 assay endpoint. This assay endpoint, BSK_4H_Eotaxin3, was analyzed with bidirectional fitting relative to DMSO as the negative control and baseline of activity. Using a type of binding reporter, gain or loss-of-signal activity can be used to understand changes in the signaling as they relate to the gene CCL26. Furthermore, this assay endpoint can be referred to as a primary readout, because this assay has produced multiple assay endpoints where this one serves a signaling function. To generalize the intended target to other relatable targets, this assay endpoint is annotated to the cytokine intended target family, where the subfamily is chemotactic factor.
The levels of cell surface (or secreted, indicated by the prefix "s") biomarker endpoints were measured by ELISA. Overt cytotoxicity to cells in confluent adherent cultures (all systems other than the BT system) was assessed by measuring total protein levels using sulforhodamine B (SRB) staining in parallel cultures at the time of biomarker measurements, indicated as SRB endpoints. For proliferation assays for adherent cell types, individual cell types are cultured at sub-confluence and relative cell numbers quantified by SRB staining at time points optimized for each system (48 h: 3C and CASM3C systems; 72 h: BT and HDF3CGF systems; 96 h: SAg system). SRB was performed by staining cells with 0.1% SRB after fixation with 10% TCA and reading wells at 560 nm.Viability and proliferation of PBMC (T cells) was quantified by Alamar Blue reduction for the SAg and BT systems. For PBMC viability (referred to as PBMC Cytotoxicity within the assay endpoint names), cells were plated (75,000/well in a 96-well plate) and then chemical samples added for 1 h before addition of activators, SEB and TSST-1 (20 ng/mL final concentration each). Cells were incubated for 90 h. Then, Alamar Blue (20 uL/well) (Invitrogen, Cat DAL1100) was added for 6 h, and the plates were read with a fluorescence microplate reader at 546/580 nm (excitation/emission). For PBMC proliferation, cells were plated and activated as above but incubated for only 16 h prior to addition of Alamar Blue. Plates were read after 6 h.

For CCOC(=O)C(SP(=S)(OC)OC)c1ccccc1 (stereo not given), which AC50 is on record?
The AC50 was 29.1 µM (active).

Which AC50 does the source give for Cc1ccccc1OP(=O)(Oc1ccccc1)Oc1ccccc1 here?
The AC50 was 28.7 µM (active).

Which AC50 does the source give for CC(C)(C)c1cc([N+](=O)[O-])cc(C(C)(C)C)c1O here?
Its AC50 is 0.016 µM (active).

For N#CCCC(Br)(C#N)CBr (stereo not given), which AC50 is on record?
The AC50 was 8.6 µM (active).

With Cc1cc(Cl)ccc1OC(C)C(=O)O (stereo not given) as the compound, how does the outcome read?
The outcome was “inactive”.

Which outcome does the source give for O=C(O)COc1cc(Cl)c(Cl)cc1Cl here?
Its outcome is “inactive”.

For O=C(N[C@H]1CN2CCC1CC2)c1ccc2c(c1)OCCO2, which outcome is on record?
The outcome was “inactive”.

With CC(C)(C)c1ccccc1O as the compound, how does the outcome read?
Its outcome is “inactive”.

With C#CCOC(=O)/C=C(C)/C=C/CC(C)CCCC(C)C (stereo not given) as the compound, how does the AC50 read?
Its AC50 is 20 µM (active).

For CCCCN(CCCC)C(=S)[S-].CCCCN(CCCC)C(=S)[S-].[Ni+2], which outcome is on record?
The outcome was “inactive”.

Which outcome does the source give for Cc1cc(C(C)(C)c2ccc(O)c(C)c2)ccc1O here?
Its outcome is “inactive”.

With O=[N+]([O-])c1cccc2ccccc12 as the compound, how does the outcome read?
The outcome was “inactive”.

For O=C(O)C1(c2ccc3c(c2)OC[C@H](Cc2ccc(-c4ccccc4)cc2)[C@H]3O)CCCC1, which outcome is on record?
Its outcome is “inactive”.

Which outcome does the source give for CCCCOC(=O)COC(=O)c1ccccc1C(=O)OCCCC here?
Its outcome is “inactive”.

Which AC50 does the source give for Cc1ccccc1OP(=O)(Oc1ccccc1C)Oc1ccccc1C here?
The AC50 was 9.39 µM (active).

For Clc1cccc(Cl)c1Cl, which outcome is on record?
Its outcome is “inactive”.

With COc1ccccc1N as the compound, how does the outcome read?
Its outcome is “inactive”.

With CCOP(=O)(OCC)SCCSCC as the compound, how does the outcome read?
Its outcome is “inactive”.

For O=c1oc2ccccc2c(O)c1C(CC(O)c1ccc(-c2ccc(Br)cc2)cc1)c1ccccc1 (stereo not given), which AC50 is on record?
The AC50 was 16.9 µM (active).

Which outcome does the source give for OCCN(CCO)CCO here?
The outcome was “inactive”.

For Oc1ccc(Cc2ccc(O)cc2)cc1, which outcome is on record?
The outcome was “inactive”.

Which outcome does the source give for Cc1cc(C)cc(C)c1 here?
Its outcome is “inactive”.

Which outcome does the source give for OC(Cc1ccccc1Cl)(Cn1cncn1)C1(Cl)CC1 (stereo not given) here?
The outcome was “inactive”.

For O=S(=O)(C(Cl)(Cl)Cl)C(Cl)(Cl)Cl, which AC50 is on record?
Its AC50 is 1.47 µM (active).

Which outcome does the source give for C[C@]12CC[C@@H](O)C[C@@H]1CC[C@@H]1[C@@H]2CC[C@]2(C)C(=O)CC[C@@H]12 here?
The outcome was “inactive”.

With CN(C)C(=S)S as the compound, how does the outcome read?
The outcome was “inactive”.

Which AC50 does the source give for Oc1cc(Cl)c(Cl)cc1Cl here?
Its AC50 is 27.6 µM (active).

With O=S(=O)(c1ccc(Cl)cc1)c1cc(Cl)c(Cl)cc1Cl as the compound, how does the outcome read?
The outcome was “inactive”.

With CCCCCCCCCCCCc1cccc(S(=O)(=O)O)c1 as the compound, how does the outcome read?
Its outcome is “inactive”.

With Cc1cc(Cl)ccc1N as the compound, how does the outcome read?
The outcome was “inactive”.

With CC1(C)[C@H](C(=O)O[C@H](C#N)c2cccc(Oc3ccccc3)c2)[C@@H]1/C=C(\Cl)C(F)(F)F as the compound, how does the outcome read?
Its outcome is “inactive”.

Which outcome does the source give for OCCCCO here?
Its outcome is “inactive”.

For O=C1C=CC(=O)c2ccccc21, which AC50 is on record?
Its AC50 is 2.17 µM (active).

For CCCCCCCCCCCCN(C)C, which outcome is on record?
The outcome was “inactive”.

For [Cl][Sn]([c]1ccccc1)([c]1ccccc1)[c]1ccccc1, which AC50 is on record?
The AC50 was 0.0985 µM (active).

With Nc1c(Oc2ccccc2)cc(O)c2c1C(=O)c1ccccc1C2=O as the compound, how does the AC50 read?
Its AC50 is 10 µM (active).

For COCC(=O)N(c1c(C)cccc1C)[C@H](C)C(=O)OC, which outcome is on record?
Its outcome is “inactive”.

With CCOC(=O)CC(=O)CCl as the compound, how does the AC50 read?
Its AC50 is 20 µM (active).

For Cc1ccc(OP(=O)(Oc2ccc(C)cc2C)Oc2ccc(C)cc2C)c(C)c1, which outcome is on record?
The outcome was “inactive”.

Which outcome does the source give for N#Cc1cccnc1 here?
Its outcome is “inactive”.
